Screening data: PubChem, several laboratories
VCAM1 TNFa inh: reduces TNF alpha induced VCAM1 expression in HUVEC; HUVEC TNFa-induced VCAM-1 immunofluorescence, high-content imaging; AID 802; inhibition, % at 2 µM; hit rate 0.48% among 95,000;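 active means inhibition above the batch mean plus 3 SD, with images confirmed as a hit by eye, cut at about 37% in these data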
Phagocyt inh: inhibitors of macrophage phagocytosis | J774A.1 macrophage IgG-bead phagocytosis, imaging | inhibition, % at 5 µM | hit rate 0.07% among 110,000 | AID 1029;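 active means inhibition above the mean of the plate negative controls plus 5 SD, cut at about 13% in these data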;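 further: phagocytic index as fraction of beads internalized from green versus red external bead signal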
Insulin prom inh: TRM-6 insulin promoter activity inhibition; TRM-6 cells (human fetal islet line), insulin promoter-eGFP reporter, imaging; reporter expression induced with tamoxifen; hit rate 0.9% among 130,000; inhibition, % at 2 µM;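 active means inhibition above the mean plus 3 SD, with well images judged a real hit on visual review, cut at about 60% in these data, passing the limit was not always enough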
E-sel TNF inh: blocks E-selectin expression induced by TNF alpha; inhibition, % at 2 µM; HUVEC TNFa-induced E-selectin immunofluorescence, high content; hit rate 0.71% among 120,000;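 active means inhibition above the batch mean plus 3 SD, and confirmed as a hit on visual image review, cut at about 43% in these data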
TNFa cytotox: HUVEC cytotoxicity counter-screen, TNF alpha stimulated. HUVEC TNFalpha-stimulated, Hoechst cell count, imaging. cell count reduction, % at 2 µM. hit rate 0.17% among 93,000. AID 848;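 active means cell count reduction exceeding the screen mean by over 5 SD, scaled to untreated wells per plate, cut at about 78% in these data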;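 further: cells counted after 24 h of TNF alpha exposure following the 1 h pretreatment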
cytoskel mod: alters cytoskeleton assembly in HUVEC cells. hit rate 0.18% among 91,000. inhibition, % at 2 µM. AID 836. HUVEC TNFa F-actin phalloidin imaging, high content;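 active means inhibition above the batch mean plus 3 SD and confirmed as a hit by visual image inspection, cut at about 30% in these data, passing the limit was not always enough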
A number is an active result; - = inactive; ? = inconclusive; . = no result shown; [ ] = another dose, or the depositor's remark. Rows were chosen to be rich in hits. Some 1.6% of all compounds tested hit in one or more screens of this group.

SMILES	VCAM1 TNFa inh	Phagocyt inh	Insulin prom inh	E-sel TNF inh	TNFa cytotox	cytoskel mod
CCC(C)(C)C(=O)Nc1ccc(OC)cc1[N+](=O)[O-]	-	.	100	-	-	-
O=C(c1ccc(F)cc1)c1c[nH]c(C(=O)NCCCN2CCOCC2)c1	-	-	-	.	-	-
CCN(CC)C(=O)/C=C/c1ccc(OC)c(S(=O)(=O)N2CCCCC2)c1	.	.	-	.	.	.
Cc1cnc(Sc2ncccc2[N+](=O)[O-])nc1	-	.	-	-	-	-
CN(C)CCCCNCCCNC(=O)/C=N\O	-	54[artifact]	-	-	-	-
O=C(Nc1cccc(Cl)c1N1CCCC1)c1cccc(-c2cc3ccccc3oc2=O)c1	-	.	-	-	-	-
Cc1cccc(NC(=O)CSc2nc(N)c(NC(=O)c3cccs3)c(=O)[nH]2)c1C	.	.	-	-	.	.
C=CCN1C(=O)/C(=C/c2ccc(OC(C)=O)c(OCC)c2[N+](=O)[O-])SC1=S	.	.	-	-	.	.
O=C(CC(CC(=O)c1ccccc1)C(=O)O)c1ccccc1	-	-	-	-	-	-
C[C@@H]1CC[C@@]2(O[C@H](CCO)C[C@@H](O)[C@@H]2O)O1	.	.	?	64	.	.
COc1ccc(OC)c(CNC(=O)Cc2c(C(=O)O)[nH]c3ccc(Cl)cc23)c1	.	.	78	-	.	.
CCC(C(=O)Nc1cc(C)on1)c1ccccc1 (centres undefined)	-	-	70	-	-	-
COC(=O)c1[nH]c2cc(OC)ccc2c1NC(=O)CN1CCC(C(N)=O)(N2CCCCC2)CC1	50	.	-	-	-	55
O=C1CCCc2c1cc(C(=O)NC1CCSC1=O)c(=O)n2-c1ccccc1 (centres undefined)	.	-	-	-	94.0	-
COc1ccc2c(c1)CCc1c(C(=O)N3CC4(C)CC3CC(C)(C)C4)noc1-2 (centres undefined)	91	.	-	-	-	-
O=C(Nc1ccccc1N1CCOCC1)c1ccc(Cl)nc1	.	.	.	88	.	.
COc1ccc(C)cc1-n1nnnc1SCC(=O)Nc1cc(C)on1	.	.	-	-	.	.
N#Cc1c2c(c(NCc3ccco3)n3c1nc1ccccc13)CCC2	-	-	.	.	84	-
CS(=O)(=O)N(CC(=O)N1CCCC1)c1ccc(OCc2ccccc2)cc1	-	-	75	-	-	-
O=C(CN1CCSC1=NCc1ccccc1)c1ccc(Cl)cc1	.	-	-	.	.	.
CCN(C(=O)c1cn(C)c(=O)c2cc(OC)c(OC)cc12)c1ccccc1C	-	-	81	-	-	-
Cc1ccc(CC2S/C(=C(/C#N)C(=O)NCc3ccco3)N(c3ccccc3)C2=O)cc1 (centres undefined)	-	-	.	-	-	63
Cc1cccc(N(CC(=O)N/N=C/c2ccc(OCC(=O)NCc3ccco3)cc2)S(C)(=O)=O)c1C	78	-	-	-	-	-
N#C/C(=C/c1ccc(Sc2nc3ccccc3[nH]2)o1)c1cccc(F)c1	-	-	72.2	-	-	-
O=[N+]([O-])c1cccc(Cl)c1NCCNS(=O)(=O)c1ccc(Cl)cc1	.	-	.	-	.	.
SMILES	VCAM1 TNFa inh	Phagocyt inh	Insulin prom inh	E-sel TNF inh	TNFa cytotox	cytoskel mod
NC(=O)[C@@H]1CCOc2c(I)cc([N+](=O)[O-])cc2C(=O)N[C@@H](CO)C(=O)NCC(=O)N1	.	.	-	-	.	.
Cc1ccc(NC(=S)N(Cc2cccs2)Cc2cc3cccc(C)c3[nH]c2=O)cc1	.	-	-	-	.	.
CN(C)/C=C1\SC(=S)N(N2C(=O)C3C4C=CC(C4)C3C2=O)C1=O (centres undefined)	.	.	.	-	.	.
O=C(N/N=C\c1ccc(F)cc1)c1ccc(F)cc1	.	.	-	.	.	.
O=[N+]([O-])c1cccc(-c2nc3ccc([N+](=O)[O-])cc3[nH]2)c1	.	.	92	.	.	.
CC(C)(C)C1C/C(=C/c2ccccn2)C(=O)/C(=C/c2ccccn2)C1 (centres undefined)	.	.	-	100	.	.
CCOc1cc(S(=O)(=O)Nc2ccc(CC)cc2)ccc1Cl	-	-	-	-	-	-
COc1cccc(-n2c(SCc3cc(=O)oc4cc(O)c(O)cc34)nc3ccccc3c2=O)c1	.	-	-	.	.	.
COc1ccc(C(=O)CN2C(=O)NC3(CCCc4ccccc43)C2=O)cc1OC (centres undefined)	-	.	-	100	-	-
COc1ccc2c(c1)CCc1c(C(=O)N3CCOCC3)noc1-2	-	-	.	-	-	-
Cn1cc(-c2nc3ccccc3[nH]2)c2ccccc21	-	-	100	-	-	-
O=c1c2sccc2nc(SCc2cc(=O)n3ccccc3n2)n1Cc1ccccn1	.	.	-	-	.	.
COc1ccc(CCn2c(SCC(=O)Nc3cc(C)on3)nc3ccccc3c2=O)cc1OC	-	-	.	.	87	-
CCCCn1c2nc3ccccc3nc2c2c(=O)n(-c3ccccc3)cnc21	.	.	-	92	.	.
COc1ccc(-n2c(SCC(=O)NCc3ccco3)nc3c([nH]c4ccccc43)c2=O)cc1	-	-	.	82	-	-
O=C1/C(=C/c2ccccn2)COc2ccccc21	.	.	-	-	.	.
COc1ccccc1-n1cnc2cc(NCc3ccco3)ccc21	40	-	.	-	-	-
CCN(CC)C(=O)c1sc2c(c1C)c(=O)n(-c1ccc(C)c(C)c1)c(=O)n2CC(=O)NCC1CCCO1 (centres undefined)	.	.	83.3	.	.	.
CCc1nnc(NC(=O)CSc2nnc(COc3ccccc3)n2Cc2ccccc2)s1	-	.	-	-	-	-
CCNC(=O)CCn1nc(-c2ccc(Cl)cc2)c2ccccc2c1=O	84	.	-	.	96	-
COc1ccc(CCn2c(SCC(=O)Nc3cc(C)on3)nc3ccsc3c2=O)cc1OC	-	-	.	.	-	-
CCc1sc(C(=O)Nc2cccc(C(C)=O)c2)cc1C	.	-	-	.	.	.
Cc1ccc(Cl)cc1N(Cc1ccc(C(=O)NCc2cccnc2)cc1)S(=O)(=O)c1ccccc1	-	-	-	-	-	-
O=C(NCCCN1CCOCC1)c1ccc(Sc2cccc(Cl)c2)c([N+](=O)[O-])c1	.	-	-	-	.	.
CSc1ccc(/C=N/NC(=O)CN2CCN(Cc3ccc(C)cc3)CC2)cc1	.	-	.	88	.	.
SMILES	VCAM1 TNFa inh	Phagocyt inh	Insulin prom inh	E-sel TNF inh	TNFa cytotox	cytoskel mod
CCCC(=O)NCCc1cc2cc(C)c(C)cc2[nH]c1=O	-	.	85.7	-	-	-
O=C(Nc1ccc2c(c1)OCO2)OCc1ccccc1	-	-	100	-	-	-
O=C(CSc1ccc(C(F)(F)F)cc1[N+](=O)[O-])Nc1ccc2ccccc2c1	.	-	-	.	.	.
Cc1cc(N2C(=O)NC(=O)CC2C)c(C)cc1C(C)C (centres undefined)	.	-	-	-	.	.
O=[N+]([O-])c1cc2c(cc1/C=N/Nc1nc(Nc3ccccc3)nc(N3CCCCC3)n1)OCO2	-	.	-	57	-	-
CC(C)(C)NC(=O)C(c1ccc(O)cc1)N(C(=O)Cn1nnc(-c2ccc(F)cc2)n1)c1ccccc1F (centres undefined)	.	.	.	-	.	.
C/C(=N\Nc1nc2c(s1)CCCC2)c1ccccc1	62	-	-	-	-	-
O=C(Nc1cccnc1)c1coc(=O)c2ccccc12	-	-	.	.	-	55
CCN(CC)S(=O)(=O)c1ccc2[nH]c(=O)cc(C(=O)Nc3cccc(C(C)=O)c3)c2c1	.	.	.	68	.	.
COCc1c(C(=O)OC/C(O)=C(\C#N)c2nc3ccccc3[nH]2)oc2ccccc12	.	.	-	-	.	.
CC(=O)NC1C(=O)N(CCc2ccccc2)c2ccc(Br)cc21 (centres undefined)	-	-	72	-	-	-
CC1CCCC(=C\c2ccccc2)/C1=N/O (centres undefined)	.	-	-	.	.	.
Cc1ccc2nc(-c3cccc(N)c3)[nH]c2c1	-	.	80	-	-	-
CCOc1ccc(/C=N/Nc2ccc(C(F)(F)F)cc2[N+](=O)[O-])cc1O	.	-	71	-	.	.
COCCNC(=O)C(c1ccc(F)cc1)N(CC1CCCO1)C(=O)CCC(=O)Nc1ccccn1 (centres undefined)	-	-	-	69	-	-
CSc1ccc(NC(=O)N2CC=C(n3c(=O)[nH]c4ccccc43)CC2)cc1	.	-	64	-	.	.
